Inconclusive results are not listed. The source made the active and inactive calls. Calls come from the whole dose curve; as a rule, active = well fitted inhibition curve with a large enough effect; inconclusive = small, poorly fitted or top-dose-only effect; inactive = flat fitted curve, though single readings scatter.
assay: Identification of antibody-drug conjugate (ADC) payloads which are substrates of ATP-binding cassette drug efflux transporters: ABCB1-HEK293-pcDNA cell line; settings: HEK293 empty-vector (pcDNA) control viability, CellTiter-Glo, 48 h
Description: Antibody-drug conjugates (ADCs) feature an antibody recognizing a specific protein joined to a potent toxic payload. Numerous antibody-drug conjugates have received FDA approval; however, clinical resistance arises. Resistance mechanisms include decreased expression or mutation of the antibody target, impaired payload release, or increased expression of ATP-binding cassette (ABC) efflux transporters associated with multidrug resistance. We therefore sought to characterize the interaction of ABC multidrug transporters with ADC payloads. We performed a high-throughput screen with 27 common ADC payloads using cells lines expressing ABC transporters P-glycoprotein (P-gp, encoded by ABCB1) or ABCG2 (encoded by ABCG2). Confirmatory assays were also performed using cells transfected to express P-gp, ABCG2, or MRP1 (encoded by ABCC1). Several commonly used ADC payloads were substrates of P-gp, including calicheamicin gamma1, monomethyl auristatin E, DM1, and DM4. All the pyrrolobenzodiazepines tested - SJG136, SGD-1882, SG2057, and SG3199 - were substrates of P-gp, ABCG2, and MRP1. […] These findings highlight the risk of transporter-mediated resistance with certain ADC payloads and underscore the importance of selecting payloads that evade ABC transporter recognition in future ADC development.
HEK-293 cells were transfected with empty vector (pcDNA) or vector containing the human ABCB1 (MDR-19), ABCG2 (R-5), or ABCC1 gene (MRP1) and were maintained in EMEM with 2 mg/mL G418 added to maintain transporter expression. The HeLa derivative KB-3-1 and the P-gp overexpressing KB-8-5-11 subline were maintained in DMEM; KB-8-5-11 additionally received 100 ng/mL colchicine. H460 parental cells were obtained from the Division of Cancer Treatment and Diagnosis Tumor Repository, National Cancer Institute at Frederick, MD and were cultured in RPMI. The ABCG2 expressing subline H460 MX20 was generated by selecting H460 cells in 20 nM mitoxantrone. Media in all cases was supplemented with 10% FBS and 1% penicillin-streptomycin. We explored 27 common ADC payloads, in two orthogonal, paired cell line sets-a drug selected and transfected set for each transporter--to identify substrates of the ABC transporters P-gp and ABCG2. Compounds were sourced from Levena Biopharma (San Diego, CA), Selleck Chem (Houston, TX), ChemieTek (Indianapolis, IN), or Microsource Discovery Systems (Gaylordsville, CT). Screening was performed as previously described. Briefly, cells were plated at a density of 500 cells/well in 1536 well plates with compounds added using a 1536-head pin tool (Kalypsys, San Diego CA). Cells were incubated with cytotoxic drugs and processed with CellTiter Glo reagent (Promega, Madison, WI) to determine viability after 48 hours. […]

| Structure (SMILES) | Potency |
| --- | --- |
| CC[C@@]1(O)C(=O)OCc2c1cc1n(c2=O)Cc2cc3ccccc3nc2-1 | 11.8 nM (active) |
| COc1cccc2c1C(=O)c1c(O)c3c(c(O)c1C2=O)C[C@@](O)(C(=O)CO)CC3OC1CC(N2CCOC(OC)C2)C(O)C(C)O1 (some centres undefined) | 1.7 nM (active) |
| COc1cc2cc(C(=O)N3C[C@@H](CCl)c4c3cc(O)c3ccccc43)[nH]c2c(OC)c1OC | 1.5 nM (active) |
| CC[C@H](C)[C@H](NC(=O)[C@H]1CCCCN1C)C(=O)N(C)[C@H](C[C@@H](OC(C)=O)c1nc(C(=O)N[C@@H](Cc2ccccc2)C[C@H](C)C(=O)O)cs1)C(C)C | 1.3 nM (active) |
